Compounds with a hit are over-represented: about 10% of the library has one in this group of screens.
Pf growth 48h = inhibits P. falciparum growth in the first generation, 48 h; P. falciparum luciferase growth in erythrocytes, 48 h; Potency, µM (doses to about 28.7 µM), actives largely listed as inhibitors; hit rate 5.9% among 310,000; AID 504832; active = well fitted inhibition curve with a large enough effect; inconclusive = small, poorly fitted or top-dose-only effect, or another doubt; inactive = no such curve, though single readings can be large or run the other way
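A one-generation exposure of luciferase-tagged malaria parasites in RPMI 1640/Albumax erythrocyte culture, 37 C and 5% CO2. Inhibition is inferred from decreased luminescence after adding detection reagent.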
SARS PLP yeast = inhibitors of SARS-CoV papain-like protease in yeast | hit rate 0.19% among 330,000 | S. cerevisiae expressing SARS-CoV PLpro, growth rescue | AID 485353 | Potency, µM (titrated, usually from 32.9 µM), most hits filed as activators; note: nearly all actives have a fitted effect of over 55% in size
NS1 function inh = blocks influenza NS1 protein function; Potency, µM (titrated, usually from 46.1 µM); hit rate 0.4% among 270,000; note: actives are rising curves; nearly all actives have a fitted effect of over 50% in size
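In this qHTS, NS1 from influenza A is expressed in budding yeast, where it slows growth. Cells are switched from glucose to 2% galactose medium (pH 6.0, -URA), treated with compound, and growth recovery is read at OD600.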
Pf growth 96h = P. falciparum growth inhibition at 96 hour, primary screen for plastid delayed-death inhibitors. P. falciparum luciferase reporter growth, 96 h. Potency, µM (top dose mostly 28.7 µM), hits mostly inhibitors. hit rate 6.9% among 320,000. AID 504834; active = well fitted inhibition curve with a large enough effect; inconclusive = small, poorly fitted or top-dose-only effect, or another doubt; inactive = no such curve, though single readings can be large or run the other way
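Parasite growth measured via integrated firefly luciferase reporter in P. falciparum. Infected erythrocytes at 2% hematocrit, 0.05% parasitemia final were treated 96 hours at 37 C under 5% CO2, and luminescence was read.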
Numbers stand for hits; i = inactive; ? = inconclusive; nt = not tested or not shown; [ ] = remark or other dose. Unless noted, calls come from the whole dose curve.

SMILES	Pf growth 48h	SARS PLP yeast	NS1 function inh	Pf growth 96h
O=C(CCc1ccccc1)NNC(=S)NC(=O)c1ccccc1	?	i	i	?
O=c1c2ccccc2ncn1Cc1ccccc1	i	i	i	?
COc1ccc(N=C2O/C(=C/c3sc(=S)n(CC4CCCO4)c3O)N=C2C#N)cc1 (stereo not drawn)	?	i	i	15µM
NNC(=O)c1cc(-c2ccccc2)sc1N	9.3µM	i	i	?
Cc1ccc(NC2CCCN(C(=O)c3cccc(-c4ncc[nH]4)c3)C2)cc1C (stereo not drawn)	?	i	i	10µM
C/C(=N/NC(=O)CN(c1ccccc1)S(=O)(=O)c1ccccc1)c1ccccc1O	?	i	i	?
COc1ccc(-c2cc(C(=O)N3CC(C)CC(C)C3)c3ccccc3n2)cc1OC (stereo not drawn)	?	i	nt	10µM
CN(C)c1ccc(C(=O)OCC(=O)c2cccs2)cc1	i	i	i	9.3µM
CCc1ccc(-c2cn3c(n2)SCC3)cc1	i	i	i	i
CC(=O)c1sc2nc(=O)c(C)nn2c1C	i	i	i	3.7µM
CC(C)CC1(C(=O)NCCc2c[nH]c3ccccc23)C=CCN1C(=O)c1ccccc1 (stereo not drawn)	?	i	i	10µM
CCc1ccccc1NC(=O)CCN1C(=O)C2CC=CCC2C1=O (stereo not drawn)	i	i	i	11.7µM
CSCCC(NC(=O)c1ccc([N+](=O)[O-])cc1Cl)C(=O)OC1CCCCC1=O (stereo not drawn)	i	i	i	i
CCN(CC)CCCN(C(=O)c1ccccc1F)c1nc(-c2ccc(OC)cc2)cs1	4.1µM	i	i	i
CCN(CC)S(=O)(=O)c1ccc(N2CCCC2)c(NC(=O)Cc2ccc(OC)cc2)c1	?	i	nt	?
CCn1c(C)[n+](Cc2ccccc2)c2ccc(Cl)cc21	7.38µM	i	nt	i
COc1cc(NC(=O)c2sc(C)nc2C)c(OC)cc1NC(=O)c1ccccc1	i	i	i	i
Cc1c(C(=O)N2CC(C)OC(C)C2)[nH]c2ccc(Br)cc12 (stereo not drawn)	?	i	i	13µM
CCOc1ccccc1-n1c(SCC(N)=O)nnc1-c1ccccc1	i	i	i	nt
Cc1nc2scc(C)n2c(=O)c1S(=O)(=O)Nc1ccc(N2CCOCC2)c(Cl)c1	i	i	i	9.3µM
O=C(O)CS(=O)(=O)C(c1ccccc1)c1ccccc1	nt	nt	i	nt
COc1ccc(C(=O)CSc2nc3cccnc3n2C)cc1	i	i	i	3.7µM
NCCCC[C@H]1CNC(=O)C(=O)N1CCCCC1CCCCC1	i	i	i	i
Oc1cccc(NC(=S)N=Nc2c(O)[nH]c3ccccc23)c1	i	i	i	i
CCN[C@@H]1CN(CCCOC)S(=O)(=O)c2sc(S(N)(=O)=O)cc21	i	nt	nt	i
SMILES	Pf growth 48h	SARS PLP yeast	NS1 function inh	Pf growth 96h
Cc1occc1-c1nnc(-c2cc([N+](=O)[O-])cc([N+](=O)[O-])c2)o1	10µM	i	i	i
O=C1CC2(CCN(C(=O)C(=O)c3c[nH]c4ccccc34)CC2)Oc2ccccc21	?	i	i	?
CC(C)(C)NC(=O)Cn1ccc(=N)c2ccccc21	?	i	i	i
CCCn1c2ccccc2c2nnc(SCc3[nH]c(=O)[nH]c3C(=O)CCCCC(=O)OCC)nc21	?	i	i	10.4µM
Cc1cc(C(F)(F)F)c2c(=O)[nH]c(=O)n(Cc3ccccc3)c2n1	i	i	i	?
Cc1ccc(-n2ncc3c2CC(C)(C)CC3NC(=O)CCN2CCCO2)cc1 (stereo not drawn)	?	i	i	i
COCCn1c(SCC(=O)Nc2ccc(S(N)(=O)=O)cc2)nc2ccccc21	i	i	i	nt
COc1ccc(N2C(=O)c3cc4ccccc4cc3C2=O)cc1	i	i	i	10.4µM
O=C(COC(=O)Cc1ccc(Cl)cc1)NC1CCCC1	i	i	nt	i
Cn1c(=O)c2[nH]cnc2n(C)c1=O.[CH2-][C@H](Cc1cccc2cc(C(=O)O)c(=O)oc12)OC.[Hg].[OH-]	nt	nt	i	nt
C=C(C)C1CC=C(C)/C(=N/NC(=S)Nc2ccccc2)C1 (stereo not drawn)	i	10µM	i	i
COc1ccccc1Nc1ccc([N+](=O)[O-])cc1N	i	i	i	i
Cc1nn(C(C)(C)C)c(OC(=O)C2CCCC2)c1S(=O)(=O)c1ccccc1	i	i	i	10.4µM

Screening data: PubChem BioAssay, National Center for Advancing Translational Sciences (NCATS)
